# Shown are actives, neighbours in structure and some others; about 7.5% of the full set was active somewhere.
# ELG1 genotoxic = induces genotoxicity in HEK293T cells with luciferase-tagged ELG1. HEK293T ELG1-luciferase reporter, luminescence, 16 h. Potency, µM (series often up to 46 µM), for the others: at the top dose activity change, positive = activation, usual class: activators. hit rate 1.3% among 330,000. AID 504466; note: % of control where 0% means no effect; nearly all actives have a fitted effect of over 60% in size
#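 Reporter readout depends on ELG1 protein level, which increases with genetic stress. After 16 hr compound exposure at 37 °C, luciferase activity was quantified using ONE-Glo.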
# Rab9 promoter act = activators of Rab9 promoter | Huh7 Rab9 promoter-luciferase reporter, luminescence, 24 h | Potency, µM (top dose mostly 9.22 µM), for the others: at the highest dose activation, negative = inhibition, actives largely listed as activators | hit rate 2.8% among 320,000 | AID 485297; note: % of control where 0% means no effect; nearly all actives have a fitted effect of over 60% in size
#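 Huh7 reporter line, Rab9 promoter upstream of luciferase. Compound exposure 24 h at 37 °C in reduced-serum medium with 10% FBS. Read-out: luminescence.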
# FLuc modulator = counter-screen for miR-21 project: firefly luciferase inhibitors or activators | P08659 | purified FLuc, Km substrates, luminescence inhibition | Potency, µM (titrated, usually from 57.5 µM), for the others: at the highest dose activity change, negative = inhibition, most hits filed as inhibitors | hit rate 6.9% among 360,000;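 note: plate controls were vehicle for no effect and reference inhibitor for full effect; nearly all actives have a fitted effect of over 55% in size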
# Target sequence (P08659 whole entry, looked up): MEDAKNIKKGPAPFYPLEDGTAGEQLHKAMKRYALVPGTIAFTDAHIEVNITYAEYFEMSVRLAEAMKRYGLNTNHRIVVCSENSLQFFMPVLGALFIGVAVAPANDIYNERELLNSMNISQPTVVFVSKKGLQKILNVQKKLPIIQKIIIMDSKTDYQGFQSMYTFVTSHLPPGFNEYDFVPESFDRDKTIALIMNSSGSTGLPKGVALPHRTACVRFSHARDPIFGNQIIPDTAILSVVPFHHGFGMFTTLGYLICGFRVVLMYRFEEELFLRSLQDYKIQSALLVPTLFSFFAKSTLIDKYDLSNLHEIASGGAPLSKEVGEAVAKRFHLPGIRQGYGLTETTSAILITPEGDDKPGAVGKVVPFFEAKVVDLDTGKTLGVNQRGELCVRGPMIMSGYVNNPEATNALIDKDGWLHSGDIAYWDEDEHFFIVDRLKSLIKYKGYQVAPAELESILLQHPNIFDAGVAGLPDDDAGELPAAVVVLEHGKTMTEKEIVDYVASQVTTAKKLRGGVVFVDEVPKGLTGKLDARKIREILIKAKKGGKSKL
#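 Biochemical qHTS of compounds, final roughly 60 µM downward over six points, against 10 nM purified firefly luciferase using Km concentrations of substrates (10 uM D-luciferin, 10 uM ATP) in Tris acetate pH 7.5 buffer; luminescence output.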
# NPC1 promoter act = activates the NPC1 promoter. Huh7 NPC1 promoter luciferase reporter, 24 h. Potency, µM (doses to about 9.22 µM), without a hit: at the highest dose activation, hits mostly activators. hit rate 2.4% among 320,000. AID 485313; note: % of control where 0% means no effect; nearly all actives have a fitted effect of over 60% in size
#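 Cells: Huh7 expressing luciferase under the NPC1 promoter, 1500/well. Seeded 2 h, compound added, incubated 24 h at 37 °C. Luciferase reagent, 10 min ambient, then luminescence.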
# SMN2 splice enh = SMN2 splice variant enhancement. hit rate 2.8% among 210,000. HEK293 SMN2-luciferase splicing reporter, luminescence, 30-36 h. Potency, µM (titrated, usually from 46.1 µM), without a hit: at the highest dose activity change, positive = activation, hits mostly activators. AID 1458; note: % of control where 0% means no effect; nearly all actives have a fitted effect of over 55% in size
#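 HEK293 cells carry an SMN2 […]–luciferase reporter in which exon 7 inclusion puts luciferase in frame. Cells were plated 10-12 h before compound addition, then incubated 30-36 h at 37C. ONE-Glo luminescence was read; sodium butyrate at 4.5 mM final served as control.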
# Luc counter = Kinase-Glo luciferase inhibition (counter-screen); Q27757; Kinase-Glo luciferase, ATP luminescence, 8 min; Potency, µM (series often up to 38.3 µM), inactives show top-dose activity change, negative = inhibition, most hits filed as inhibitors; hit rate 0.28% among 200,000; note: % is set by controls: 0 for no effect and ±100 for the full control effect; nearly all actives have a fitted effect of over 60% in size
#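 Compounds were added to a substrate mix at pH 7.2 (50 mM imidazole, 10 uM ATP, within the enzyme's linear range), followed by Kinase-Glo detection reagent; luminescence was measured after 8 minutes at ambient temperature.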
# * hit, by the source's call; ? = inconclusive; / = no result shown; [ ] = remark or other dose. Calls come from the whole dose curve; as a rule, active = well fitted curve in the direction sought with a large enough effect; inconclusive = small, poorly fitted or top-dose-only effect, or another doubt; inactive = no such curve, though single readings can be large; an effect the other way counts as inactive or inconclusive. Potency is the fitted concentration of half-maximal effect.
SMILES,ELG1 genotoxic,Rab9 promoter act,FLuc modulator,NPC1 promoter act,SMN2 splice enh,Luc counter
O=C(c1cc([N+](=O)[O-])ccc1Cl)N1CCN(Cc2ccccc2)CC1,-7%,7%,7%,-2%,/,/
CC(OC(=O)C1CSC2(c3ccc(F)cc3)CCC(=O)N12)C(=O)NC(N)=O (stereo not given),-1%,-4%,-3%,1%,9%,0%
COc1ccc(NC(=O)C2CC(=O)N/C(=N/N=C/c3ccccc3)S2)cc1 (stereo not given),?,1%,0%,-5%,/,/
Cc1ccc(SCc2nc(-c3cccnc3)no2)cc1,1%,12%,1%[2.3 µM],11%,8%,5%
O=c1cc(-c2ccc(O)cc2)oc2ccc3ccccc3c12,?,?,0.067µM*,0.89µM*,/,/
Cc1nc2c(c(C)c1CCC(=O)Nc1cccc(C(F)(F)F)c1)c(=O)n(C)c(=O)n2C,/,/,4%,/,-19%,/
O=C(O)c1ccc(N/N=C/c2ccc(-c3ccccc3Cl)o2)cc1,1.8µM*,?,0.67µM*,?,/,/
COC(=O)N[C@@H](c1cccc(F)c1)[C@@H](C)[N+](=O)[O-],/,/,/,/,7%,1%
Cc1occc1C(=O)Nc1ccc2c(c1)CCC2,18µM*,4µM*,9.5µM*,3.5µM*,11µM*,13µM*
CC(=O)c1sc(NCc2ccccc2)nc1C,10%,17%,-12%,9%,/,/
COc1cc(C(=O)Nc2nnc(SCC(=O)NCC3CCCO3)s2)cc(OC)c1OC (stereo not given),5%,3%,-1%,-5%,/,/
OCc1cnc(SCc2ccccc2F)n1Cc1ccc(F)cc1,/,/,-8%,/,/,/
Cc1cc(=O)[nH]c(SCCCOc2ccccc2Cl)n1,-7%,1%,24µM*,12%,-3%,-2%
O=C(CCNC(=O)c1ccccc1Cl)NCCCSc1ccccc1,0%,-3%,-2%,1%,/,/
O=C(NC1CCCCCC1)C(=S)NCc1ccccc1,14%,?,21µM*,14%,25%,4%
COc1ccc(NC(=O)Cn2c(=O)n(Cc3ccccc3)c(=O)c3oc4ccccc4c32)cc1Cl,/,/,2.4µM*,/,/,/
CCOc1ccc(C(=O)N/N=C/c2ccccc2[N+](=O)[O-])cc1,?,1.4µM*,1.7µM*,2.2µM*,13µM*,-3%
CN1CCN(C(=S)NC(=O)c2ccc(C(C)(C)C)cc2)CC1,1%,0%,?,-2%,-1%,3%
CN(C)c1ccc(/C=C(\C#N)c2ccccc2)cc1,4.1µM*,0.56µM*,1.3µM*,29%,/,/
Cn1c(N)c(C(=O)CSc2nnc(C3CC3)n2N)c(=O)n(C)c1=O,3%,1%,1%,0%,/,/
O=c1cc(-c2ccc(O)cc2)oc2c1ccc1ccccc12,?,11%,-12%,4%,/,/
Cc1ccc(C(=O)Nc2nc(=O)n(C(=O)CC(C)C)s2)cc1,0%,2%,?,-1%,9%,5%
CCc1nnc(NC(=O)c2ccc(OC)cc2OC)s1,?,0.45µM*,2.1µM*,0.45µM*,2µM*,-3%
N#C/C(C(=O)Oc1ccccc1)=C1/Nc2ccccc2-c2ccccc21,2%,5%,1%,-6%,-24%,-2%
Cc1nn(-c2ccccc2)c2sc(C(=O)N3CCCCC3)cc12,/,/,19µM*,/,?,0%
SMILES,ELG1 genotoxic,Rab9 promoter act,FLuc modulator,NPC1 promoter act,SMN2 splice enh,Luc counter
CCCC(=O)OCc1cnc(C)c2oc(=O)c(C(=O)Nc3ccccc3)cc12,/,/,-3%,/,/,/
C=CCc1cccc2cc(C(=O)Nc3ccc(F)cc3)c(=O)oc12,?,?,-14%,?,7%,-4%
COc1ccc(/C=C2\SC(=S)N(Cc3cccnc3)C2=O)cc1C,4%,1%,5.4µM*,2%,-18%,2%
CCc1nn(CC(=O)NCc2ccc(OC)cc2OC)c(=O)c2cc3c(OC)cccc3n12,/,/,-4%,/,1%,/
COC(=O)c1ccc(OCCOc2ccccc2C)cc1,3%,10%,?,2%,/,/
NC(=O)c1c(/N=C/c2cccs2)sc2c1CCCC2,9%,?,12µM*,1.3µM*,/,/
COc1cccc(NC(=O)c2cc3ccccc3oc2=O)c1,0.92µM*,2.5µM*,0.24µM*,1.4µM*,/,/
